In PubChem BioAssay AID1347417 (National Center for Advancing Translational Sciences (NCATS), 2020):
About 5,300 (4.4%) of roughly 120,000 compounds were called active. Where a call stands in place of a potency, no number is given. Inconclusive results (about 22%) are left out. Calls come from the whole dose curve; as a rule, active = well fitted inhibition curve with a large enough effect; inconclusive = small, poorly fitted or top-dose-only effect; inactive = no such curve, though single readings can be large or run the other way. For the sample, actives were picked, then their nearest neighbours and some compounds at random.

Test: qHTS Primary assay for Inhibitors of Plasmodium falciparum Dd2 growth in vitro; note: nearly all actives have a fitted effect of over 65% in size
Conditions: P. falciparum Dd2 growth, SYBR Green, 72 h; series mostly up to 28.9 µM
In short: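 Infected erythrocytes (Dd2, 0.3% parasitemia, 2.5% hematocrit final) are added to compound in RPMI-1640/Albumax II medium, grown 72 h at 37C in low oxygen, then lysed with saponin/Triton-X containing SYBR Green and read by fluorescence.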
Potency is the fitted concentration of half-maximal effect.

SMILES | Potency
CN1C(=O)c2cccn2CC1C(=O)N1CCc2ccccc21 (configuration not stated) | inactive
Cc1c(NS(=O)(=O)c2ccc(Cl)cc2)c(=O)n(-c2ccccc2)n1C | inactive
COC1CCN(CC2CCCCCN2C(=O)NCc2ccc(F)cc2)CC1 (configuration not stated) | inactive
Cc1noc2c(N3CC[S+](=O)([O-])CC3)cc(-c3ccc(Cl)cc3)nc12 | inactive
Cc1ccc(-n2c(C3CCN(C(=O)c4ccccc4C(F)(F)F)CC3)n[nH]c2=O)cc1 | inactive
COc1ccc(C2c3c(oc4ccccc4c3=O)C(=O)N2Cc2ccc3c(c2)OCO3)cc1 (configuration not stated) | inactive
CN(C)c1cccc(C(=O)Nc2nc3ccc(S(=O)(=O)NC(C)(C)C)cc3s2)c1 | 11.2 µM (active)
COc1ccc(C(=O)N2CCCCCCNC(=O)CC2)cn1 | inactive
CCC(CC)NC(=O)C1Cn2cccc2C(=O)N1 (configuration not stated) | inactive
O=C1CCN(C(=O)CN2CCCCCC2)CCCC(c2nc(-c3ccccc3)no2)CCN1 (configuration not stated) | inactive
O=C1Nc2ccccc2C12CCN([S+](=O)([O-])c1cccc(C(F)(F)F)c1)C2 (configuration not stated) | inactive
CN(C)C[C@@H]1CN(C)C[C@H]1NS(=O)(=O)c1cccc(C(F)(F)F)c1 | 3.55 µM (active)
CCOc1ccccc1C(=O)N[C@@H]1CN(c2ncccn2)C[C@H]1CO | inactive
COCC1CN(C(C)=O)CC12CCN(Cc1ccccc1OC)CC2 (configuration not stated) | inactive
COc1ccc(CCNC(=O)c2nn(C)c3c2CSc2ccccc2-3)cc1OC | inactive
CC(=O)N1CCCC(c2nn(-c3ccccc3)c(=O)[nH]2)C1 (configuration not stated) | inactive
Cc1ccc(CN2CCCC23Cc2ccccc2CNC3=O)cc1C (configuration not stated) | inactive
O=C(CSc1nccn1-c1ccc(F)cc1)Nc1cccc2ccccc12 | inactive
Cc1cc2nc(NC(=O)c3ccc(S(=O)(=O)N4CCOCC4)cc3)sc2cc1C | inactive
Cc1cccc(C)c1CN1CCC2(CC1)Cc1ccccc1CNC2=O | inactive
CCOc1ccc(-c2cc3nc(C4CCN(C(=O)OC(C)(C)C)CC4)c(C(=O)Nc4cccc(CC)c4)cn3n2)cc1 | 7.94 µM (active)
O=C(c1ccc(C(F)(F)F)cc1)N1CCc2nc(C3CC3)nc(-c3ccc(Cl)cc3)c2C1 | inactive
CCn1cc(-c2ccc(OC)cc2)cc1C(=O)N1CCC(C)CC1 | inactive
O=c1c2ccccc2n(Cc2cccc(Cl)c2)c(=O)n1Cc1ccccc1 | inactive
CC(Cn1cncn1)Nc1nc(-c2ccncc2)nc2c1cnn2C (configuration not stated) | inactive

SMILES | Potency
COc1ccc(-c2nc(C)nc3c2CN([S+](=O)([O-])c2onc(C)c2C)CC3)cc1 | inactive
Cn1nc2c(c1NC(=O)Cn1nc3c(cc1=O)CCCC3)CSC2 | inactive
O=C(c1ccccn1)N1CCC2(CNS(=O)(=O)c3cnccc3O2)C1 (configuration not stated) | inactive
O=C(Nc1ccc(OC(F)(F)F)cc1)c1cc2c(=O)n3ccccc3nc2s1 | inactive
COc1ccc(S(=O)(=O)c2c(Nc3cccc(Cl)c3)sc(C(=O)c3ccccc3)c2N)cc1 | 8.91 µM (active)
COc1ccc2cc(C(=O)N3C[C@@H](Oc4ccccc4)C[C@H]3C(=O)N3CCOCC3)[nH]c2c1 | inactive
CCOc1ccc(CCNc2nc(-c3ccccc3)no2)cc1 | inactive
CN(CCc1cn[nH]c1)c1ccc(-c2nc(-c3ccccc3F)no2)cn1 | inactive
Cc1ccc(C(=O)N2CCc3cc(CNC(=O)c4ccc(Br)cc4)ccc32)cc1 | inactive
COc1ccc(NC(=O)N2CCC(O)(c3csc(CN4CCc5ccccc5C4)n3)CC2)cc1 | inactive
O=C(c1cn2ccsc2n1)N1CCn2nc(C(O)c3ccccc3)cc2C1 (configuration not stated) | inactive
O=C(NCc1ccc(F)cc1)N1CCCC(Cc2noc(-c3ccncc3)n2)C1 (configuration not stated) | inactive
COc1ccc(CNC(=O)[C@@H]2Cc3cn(Cc4ccncc4)c4cccc(c34)[C@H](CC(C)C)N2)cc1 | inactive
Cc1ccc(S(=O)(=O)c2cn(Cc3ccccc3)c3cc(N4CCCC4)c(F)cc3c2=O)c(C)c1 | 12.6 µM (active)
COc1ccc(NC(=O)c2ccc3nc(C(C)C)oc3c2)cc1OC | inactive
O=C(Nc1ccc(F)cc1F)N1CCC2(CC1)SCC(=O)N2c1ccc(Cl)cc1 | inactive
O=C(c1ccc(C(F)(F)F)cc1)N1CCn2c(nn(-c3cccc(Cl)c3)c2=O)C1 | inactive
COC(=O)c1ccccc1NC(=O)c1cc(-c2ccccc2O)no1 | 4.47 µM (active)
COc1ccccc1CN1CCC(CNC(=O)c2cnn(-c3cccc(Cl)c3)c2C2CCN(C(=O)OC(C)(C)C)CC2)CC1 | 1.41 µM (active)
N[C@H]1CCN2C(=O)c3cc(-c4ccc(F)cc4F)ccc3NC(=O)[C@H]12 | inactive
Oc1ccccc1CN1CCC(O)(c2csc(CN3CCN(c4ccccn4)CC3)n2)CC1 | 7.94 µM (active)
Cn1cc(CNC(=O)C[C@@H]2C[C@H]3O[C@H](CNC(=O)Nc4cccs4)[C@@H](O)[C@H]3O2)cn1 | inactive
CCN1CCc2nc3sc(C(=O)Nc4ccccc4OC(F)(F)F)c(N)c3cc2C1 | 10 µM (active)
CCc1noc([C@@H]2CC(F)(F)CN2C(=O)c2cocn2)n1 | inactive
O=C(NCc1ccc(F)cc1)N1CCC(n2cnnc2C2CC2)C1 (configuration not stated) | inactive

SMILES | Potency
O=C(N[C@@H]1CCOC[C@H]1Oc1ccccn1)c1cc(C2CC2)no1 | inactive
NS(=O)(=O)c1ccc2nc(NC(=O)COc3ccccc3)sc2c1 | inactive
COCCC1(NS(C)(=O)=O)CCN(C(=O)c2ccc(C#N)cc2)CC1 | inactive
CC(C)(Oc1nn(CCOc2ccccc2)c2ccccc12)C(=O)NCCCn1ccnc1 | inactive
O=C(NCc1cc(F)cc(F)c1)c1noc(-c2ccc3c(c2)OCO3)n1 | inactive
O=C(Cn1cccc1-c1nc(-c2ccccc2)no1)Nc1ccccc1F | 3.98 µM (active)
NC(=O)c1ccc(OC2CCN(C(=O)CCc3ccccc3)C2)nc1 (configuration not stated) | inactive
COc1ccccc1Nc1c2c(nc3ccc(NC(=O)/C=C/c4cc(OC)c(OC)c(OC)c4)cc13)CCCC2 | 3.98 µM (active)
Cn1cc(CN2CCCN(C(=O)c3ccco3)CC2)c(-c2ccc(C3CCCCC3)cc2)n1 | 8.91 µM (active)
Cc1ccc(CNC(=O)CCc2c(C)nc3c(c(C)nn3-c3ccccc3)c2C)cc1 | inactive
COCCNC(=O)C[C@@H]1C[C@H]2O[C@H](CNC(=O)Nc3cccc(Cl)c3)[C@@H](O)[C@H]2O1 | inactive
C[C@@H]1CN(C(=O)c2ccc(-c3ccn[nH]3)cc2)CC[C@@]1(O)C1CCOCC1 | inactive
COc1ccc(CCNc2nc(-c3ccc(F)cc3)cc(C(F)(F)F)n2)cc1OC | inactive
Cc1cccc(-n2ncc(C(=O)N3CCc4ccccc4C3)c2C2CCN(C(=O)OC(C)(C)C)CC2)c1 | inactive
CC1=C[C@@H](CNC(=O)CC2(CC(=O)O)CCCC2)[C@H](C(C)C)C[C@H]1Cc1nc2c(C)cccc2[nH]1 | inactive
Cc1cccc(Nc2nc(C)nc(N)c2S(=O)(=O)c2ccccc2)c1 | inactive
COc1ccc(CC(=O)N2CCC(Cc3nc(-c4ccccc4)no3)CC2)cc1OC | inactive
COc1cc2c(=O)c(S(=O)(=O)c3ccc(C(C)C)cc3)cn(Cc3ccccc3C)c2cc1OC | 8.91 µM (active)
CN1CCc2c([nH]c3ccccc23)C12CCN(C(=O)c1nccc3ccccc13)CC2 | inactive
C=CCNC(=O)c1cn2c(n1)CN([S+](C)(=O)[O-])CC2 | inactive
Cc1cc(=O)[nH]c(NCCNC(=O)c2cc(-c3cccn3C)n[nH]2)n1 | inactive
CCN1CC2(CCN(C(=O)c3cc4c(cc3OC)CCC4)CC2)OC1=O | inactive
CCOc1ccc(-n2nc3ccc(NC(=O)c4ccc(OC)c(Cl)c4)cc3n2)cc1 | inactive
COC(=O)C1=CN(CC(=O)Nc2ccc(F)cc2F)S(=O)(=O)N=C1C | inactive
O=C1NC(=NC2CCCC2)C2(CCCN(Cc3ccsc3)C2)N1c1cc(F)cc(F)c1 (configuration not stated) | 5.01 µM (active)

SMILES | Potency
Cc1ccc2c(C)c(C(=O)N3CCCn4cncc4C3)oc2c1 | inactive
COc1ccc(-c2noc(-c3cccn3CC(=O)Nc3cc(Cl)ccc3OC)n2)cc1F | 3.98 µM (active)
O=C(NCc1ccccc1)[C@@H]1Cc2nc[nH]c2CN1Cc1cccc(OC(F)(F)F)c1 | 10 µM (active)
Oc1ccc(-c2nc(C3CC3)nc3c2CCN(Cc2cccc(F)c2)CC3)cc1 | inactive
O=C(c1cnc2c(c1)N(Cc1ccccc1)CCC2)N1CC[S+](=O)([O-])CC1 | inactive
NS(=O)(=O)c1ccc(F)c(C(=O)NCc2ccc3nonc3c2)c1 | inactive
Cc1nc(-c2ccc(Cl)cc2)n(Cc2cc(F)cc(F)c2)c(=O)c1CCO | inactive
Cc1ccc(CN2CCCOCCNC(=O)CC2)o1 | inactive
COc1ccc(CN2CCC3(CC2)Cc2ccccc2CNC3=O)cn1 | inactive
Cc1ccc(NC(=O)Nc2ccc(C)n(CC(=O)NCCN3CCCC3)c2=O)cc1 | inactive
Cc1nn2c(c1-c1ccccc1N1CCCC1)N(C(=O)c1ccn(C)n1)CCC2 | inactive
CC(C)(C)OC(=O)N1CCC(c2c(C(=O)Nc3ccc4c(c3)OCO4)cnn2-c2ccccc2)CC1 | 5.01 µM (active)
CN(C)S(=O)(=O)N1CCC(Oc2ccc(C(=O)NC3(C)CC3)cc2)CC1 | inactive
NC(=O)c1ccc(NC(=O)C2CC(=O)N(c3n[nH]c4cccc(F)c34)C2)cc1 (configuration not stated) | inactive
Cc1nc(N2CCC(NCCNc3ccncc3C)CC2)c2ccsc2n1 | 10 µM (active)
O=C1Cc2c(-c3ccc(CO)cc3)n[nH]c2CN1CC1CCOCC1 | inactive
O=C(c1cccc(Cl)c1)N1CCc2nc(C3CC3)nc(-c3ccc(Cl)cc3)c2C1 | inactive
O=S(=O)(c1cccs1)N1CCC(OC2CCN(Cc3ccccc3)CC2)CC1 | 3.55 µM (active)
CCCNc1cc(N2CCC(CCC(=O)Nc3ccc(C)cc3)CC2)ncn1 | 12.6 µM (active)
Cc1ccc(-c2cn3c(n2)sc2cc(C(=O)NCCCc4ccccc4)ccc23)cc1 | inactive
C=CCN(C)C(=O)C[C@@H]1c2nc(NC(=O)c3ccc(C(C)(C)C)cc3)sc2C[C@@H]2[C@](C)(CO)[C@H](O)CC[C@]21C | 3.98 µM (active)
O=C(NCc1ccccc1)c1cnc2n1CCN(Cc1c[nH]c3ccccc13)CC2 | inactive
